{"source": "PubChem BioAssay (NCI)", "note": "Several values for one entry are separate records, joined by “and”; a condition that tells them apart may be missing. Identical values can stand only once. The panel holds about 83,000 compounds, 20% with a hit somewhere; the sample as a whole holds those more often.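 Interpretation: 100, growth as untreated; towards 0, rising growth inhibition; 0, no net growth; 0 to -100, cell death. Compounds scoring below 10 were considered active.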 Activity calls are given as the source filed them.", "data": [{"system": "MDA-MB-468 breast", "experiment": "NCI-60 one-dose screen, 48 h (100 = growth as untreated, 0 = no growth, -100 = all killed)", "settings": "10 µM unless noted", "values": [{"smiles": "O=S(=O)(NCCCNc1nccc(-c2c(-c3ccc(F)cc3)nc3sccn23)n1)c1ccc(F)cc1", "growth": "50.5% (inactive)"}, {"smiles": "Cc1cc(O)ccc1C1=NN(c2ccc(S(C)(=O)=O)cc2)C(=O)CC1", "growth": "103% (inactive)"}, {"smiles": "Fc1ccc(Nc2ccnc(N3CCN(c4ccnc5cc(Cl)ccc45)CC3)n2)cc1", "growth": "15.9% (inactive)"}, {"smiles": "COC1=C(OC)C(=O)c2ccccc2C1=O", "growth": "-34% (active)"}, {"smiles": "CCOC(=O)C(=Cc1cccc(Br)c1)C(=O)OCC", "growth": "31% (inactive)"}, {"smiles": "O=C1/C(=C\\c2cccnc2)SC(=S)N1CCc1ccc(O)cc1", "growth": "35.2% (inactive)"}, {"smiles": "Nc1nc(SC/C=C/CCl)c2[nH]cnc2n1", "growth": "103% (inactive) and 127% (inactive)"}, {"smiles": "O=C1NC(=O)C(Cc2ccc(OCc3ccc(-c4ccc(Cl)cc4Cl)cc3)cc2)S1", "note": "(stereo not given)", "growth": "14.3% (inactive)"}, {"smiles": "CCOC(=O)c1cc2c(n1Cc1ccccc1OC)-c1oncc1CCC2", "growth": "7.1% (active)"}, {"smiles": "N[C@H](C(=O)O)[C@@H]1CC(Cl)=NO1", "growth": "29.4% [20 µM] (inactive)"}, {"smiles": "C[n+]1cc2cc3c(cc2c2ccccc21)OCO3", "growth": "-21.2% (active)"}, {"smiles": "COc1ccccc1CNCCCN1C(=O)c2ccc3c4c(ccc(c24)C1=O)C(=O)N(CCCN)C3=O", "growth": "-88.1% (active)"}, {"smiles": "Nc1c(C(=O)Nc2cccc3ccccc23)sc2nc3c(cc12)CCCCC3", "growth": "37.1% (inactive)"}, {"smiles": "COc1cc(C)cc2oc3oc(=O)c(-c4csc(-c5cc6ccccc6oc5=O)n4)cc3c(=O)c12", "growth": "102% (inactive)"}, {"smiles": "COc1cc(-c2cccc([N+](=O)[O-])c2)c(-c2nc(-c3ccccc3)c(-c3ccccc3)n2C2CC2)cc1OC", "growth": "49.4% (inactive)"}, {"smiles": "CCN1/C(=C/C(C)=C/c2sc3ccc4ccccc4c3[n+]2CC)Sc2ccc3ccccc3c21", "growth": "-87.4% (active)"}, {"smiles": "O=C1C(Br)=CC2C1C1C3CCC3C2(Br)C12OCCO2", "note": "(stereo not given)", "growth": "19.4% (inactive)"}, {"smiles": "CC[N+](C)(C)N", "growth": "95.9% (inactive)"}, {"smiles": "O=C1Nc2c(C(=O)O)cccc2/C1=N/c1n[nH]c(=S)s1", "growth": "89.4% (inactive)"}, {"smiles": "COc1ccc(Nc2nccc(Nc3ccc4[nH]ncc4c3)n2)cc1", "growth": "44% (inactive)"}, {"smiles": "COc1cc(NCCCN(CC(C)C)CC(C)C)c2ncccc2c1", "growth": "-27.1% (active)"}, {"smiles": "COc1cc(/C=C/C(=O)c2ccccc2)ccc1Oc1nc(NCCO)nc(N2CCOCC2)n1", "growth": "103% (inactive)"}, {"smiles": "CCCCCN1C(=O)/C(=c2\\sc3n(c2=O)C2C(NN=3)N(CC)C(=O)N2CC)c2cccc(C)c21", "note": "(stereo not given)", "growth": "34.5% (inactive)"}, {"smiles": "COC(=O)[C@H](C)NC(=O)NC(=O)NC(=O)CI", "growth": "70.2% (inactive)"}, {"smiles": "CC(CN1CCCCC1)NC(=O)c1scnc1-c1ccccc1", "note": "(stereo not given)", "growth": "111% (inactive)"}, {"smiles": "COc1cc2cc(Oc3ccc(NC(=O)Nc4cc(C(F)(F)F)cc(C(F)(F)F)c4)cc3)c(C)nc2cc1OCCN1CCOCC1", "growth": "-12% (active)"}, {"smiles": "CCCNC(=O)Oc1ccc(/C(=C(\\C)c2ccccc2)c2ccc(OCCCN(C)C)cc2)cc1", "growth": "83.4% (inactive)"}, {"smiles": "Cc1cc2c(C(C)C)c(O)c(O)c(C=Nc3ccccc3[N+](=O)[O-])c2c(O)c1-c1c(C)cc2c(C(C)C)c(O)c(O)c(C=Nc3ccccc3[N+](=O)[O-])c2c1O", "growth": "80.5% (inactive)"}, {"smiles": "O=S(=O)(NCCCNc1cc(-c2cn(-c3ccccc3)nc2-c2cccc(O)c2)ccn1)c1cccc2ccccc12", "growth": "-18.4% (active)"}, {"smiles": "c1ccc2c(c1)nc(-n1ccnc1)c1nc3ccccc3n12", "growth": "76% (inactive)"}, {"smiles": "Oc1c(CN2CCOCC2)cc(COCc2ccccc2)c2cccnc12", "growth": "12.1% (inactive)"}, {"smiles": "COc1cccc(-c2nc3sccn3c2-c2ccnc(NCCNS(=O)(=O)c3c(Cl)cccc3Cl)c2)c1", "growth": "56.8% (inactive)"}, {"smiles": "CN1CCN(Cc2ccc(NC(=O)c3cncc(C#Cc4cnc5ccc(N6CCN(C)CC6)nn45)c3)cc2C(F)(F)F)CC1", "growth": "-75.2% (active)"}, {"smiles": "CCN1C(=O)N(CC)C2SC(N/N=C/c3ccccc3F)=NC21", "note": "(stereo not given)", "growth": "40.4% (inactive)"}, {"smiles": "Cc1ccc(C2=N[C@H]3CCC[C@@H]3N(c3ccccc3)C(C(Cl)Cl)=N2)cc1", "growth": "116% (inactive)"}, {"smiles": "O=Nc1c2cccnc2n2nnc3ccc(Cl)cc3c12", "growth": "-69.4% (active)"}, {"smiles": "CN(C)c1ccc2nc3ccc(N)cc3[n+](-c3ccccc3)c2c1", "growth": "-28.6% (active) and 20.2% (inactive)"}, {"smiles": "C=CCN1CCCC1=O", "growth": "96.5% (inactive)"}, {"smiles": "CCCCCCCCN(CCO)CCCCCCCC", "growth": "98.7% (inactive)"}, {"smiles": "O=C(O)c1ccc(NCc2cn(-c3ccc(C(F)(F)F)cc3)nc2-c2ccc(C(=O)O)cc2)cc1", "growth": "123% (inactive)"}]}]}
